# Most compounds without a hit are left out; they make up all but 4% or so of the library.
# Peg3 prom inh: Peg3 promoter-driven luciferase inhibitors, primary screen, cell-based, HeLa, luciferase luminescence; HeLa PEG-Prom luciferase reporter, overnight; inhibition, % at 20 µM; actives 1.7% (n = 360,000);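 active means inhibition of at least 50% at 20 µM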
# HIF-2a inh: HIF-2a reporter inhibitors, primary screen, luminescence, 786-0 RCC cells; actives 0.72% (n = 360,000); 786-0 RCC cells HIF-2a reporter, luciferase luminescence, overnight; inhibition, % at 18.8 µM; AID 624352, 2012;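 active means inhibition of the luminescence signal of 40% or more relative to plate controls, in a single-dose primary screen at 18.75 µM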
# CF NFkB inh: inhibitors of PAF-induced NF-kB signaling, primary screen, cell-based, GFP fluorescence, uHTS | actives 0.86% (n = 360,000) | inhibition, % at 5 µM | KKLEB NF-kB-GFP reporter, GFP fluorescence overnight | AID 588850, 2011;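 active means at least 50% inhibition at 5 µM, scaled per plate between neutral and stimulator controls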;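 further: PAF is a Pseudomonas aeruginosa culture filtrate used as stimulus; plate controls were PAF-stimulated DMSO wells for no effect and unstimulated DMSO wells for full effect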
# TROY NFkB inh: inhibitors of TROY-driven NF-kB signaling, primary screen, Q293 LMP1-TROYcd cells, NF-kB luciferase, uHTS. actives 0.98% (n = 360,000). Q293 LMP1-TROYcd NF-kB luciferase reporter, 4 h. inhibition, % at 10 µM;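 active means compounds whose plate-normalised and pattern-corrected inhibition of the luciferase reporter signal at the single screening dose is 50% or more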
# KKLEB tox: cytotoxicity in KKLEB CF airway cells, primary screen, cytotoxicity control for CF NF-kB inhibitor project, cell-based, uHTS, fluorescence assay plates. KKLEB CF airway cells viability, ATPlite luminescence, overnight; stronger effect = lower value; cells stimulated with P. aeruginosa culture filtrate. activity change (cytotoxicity), % at 5 µM. actives 0.36% (n = 360,000). AID 602141, 2011;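 active means corrected activity change at or below -50% at 5 µM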
# TWEAK-Fn14 inh: inhibitors of TWEAK-Fn14 signaling, primary screen, luciferase reporter cells, uHTS; TWEAK-stimulated Fn14 reporter cells, luciferase luminescence, 8 h; inhibition, % at 10 µM; actives 2% (n = 360,000); in the data active means inhibition above about 50%
# CF NFkB conf: inhibitors of PAF-induced NF-kB signaling, retest, confirmation, cell-based, GFP fluorescence, single concentration; inhibition, % at 5 µM; actives 64% (n = 1,300); AID 602472, 2012; KKLEB CF airway cells, overnight; shares compounds with CF NFkB inh; in the data active means inhibition above about 40%;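 further: stimulus PAF is a Pseudomonas aeruginosa filtrate and not platelet activating factor; plate controls were DMSO wells with stimulus for no effect and unstimulated DMSO wells for full effect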
# Mdm2-MdmX confirm: retested Mdm2-MdmX interaction blockers, confirmation, cell-based, luminescence, single concentration, set 2. shares compounds with HIF-2a inh. inhibition, % at 8 µM. actives 99% (n = 740). SaOS-2 split-luciferase Mdm2/MdmX complementation;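 active means mean inhibition of the luminescence signal across two replicates at or above 26 percent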
# Target sequence (O15151 whole entry, looked up): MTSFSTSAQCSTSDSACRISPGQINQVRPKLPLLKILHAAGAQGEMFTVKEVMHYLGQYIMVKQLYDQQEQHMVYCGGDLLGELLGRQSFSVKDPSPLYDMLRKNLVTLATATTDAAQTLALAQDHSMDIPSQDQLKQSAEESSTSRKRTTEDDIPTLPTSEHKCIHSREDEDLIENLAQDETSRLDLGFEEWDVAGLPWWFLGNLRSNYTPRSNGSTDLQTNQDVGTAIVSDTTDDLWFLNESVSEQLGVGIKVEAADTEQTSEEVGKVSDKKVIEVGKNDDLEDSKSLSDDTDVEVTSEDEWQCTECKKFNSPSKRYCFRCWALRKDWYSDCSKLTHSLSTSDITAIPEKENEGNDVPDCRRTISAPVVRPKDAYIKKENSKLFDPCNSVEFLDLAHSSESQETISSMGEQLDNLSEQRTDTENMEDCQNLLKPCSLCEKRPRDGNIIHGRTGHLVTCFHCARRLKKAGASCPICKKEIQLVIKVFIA
# Target sequence (Q00987 whole entry, looked up): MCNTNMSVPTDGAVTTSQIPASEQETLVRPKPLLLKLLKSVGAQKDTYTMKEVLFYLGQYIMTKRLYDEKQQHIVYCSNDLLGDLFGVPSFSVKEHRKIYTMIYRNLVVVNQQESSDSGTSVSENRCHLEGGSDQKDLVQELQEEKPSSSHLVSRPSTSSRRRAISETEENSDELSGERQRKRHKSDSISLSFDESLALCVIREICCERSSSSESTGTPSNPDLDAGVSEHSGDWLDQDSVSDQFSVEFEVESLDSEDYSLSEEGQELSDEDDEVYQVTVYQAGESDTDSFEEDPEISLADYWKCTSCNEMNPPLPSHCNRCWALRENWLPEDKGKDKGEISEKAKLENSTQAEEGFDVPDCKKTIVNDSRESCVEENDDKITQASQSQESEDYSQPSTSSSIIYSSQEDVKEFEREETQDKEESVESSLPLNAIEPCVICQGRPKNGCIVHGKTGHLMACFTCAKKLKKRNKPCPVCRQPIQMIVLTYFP
# HIF-2a inh conf: HIF-2a reporter inhibitor retest, confirmation, luminescence, 786-0 RCC cells. HIF-2a luciferase reporter luminescence, overnight. actives 56% (n = 1,800). shares compounds with HIF-2a inh. AID 651580, 2012. inhibition, % at 18.8 µM;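 active means mean inhibition across four replicates of at least 40 percent at the single tested concentration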
# HIF-1a cs: HIF-1a luciferase reporter signal reduction – MiaPaCa-2 cells, single concentration, counter-screen for HIF-2a inhibitor project, confirmation. MiaPaCa-2 HIF-1a luciferase reporter, desferoxamine, overnight. inhibition, % at 18.8 µM. actives 72% (n = 1,800). shares compounds with HIF-2a inh;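 active means mean inhibition of the reporter signal across four replicates at the single tested dose of 50% or more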
# Starred values were filed as active, the others as inactive; x = no result given.
SMILES,Peg3 prom inh,HIF-2a inh,CF NFkB inh,TROY NFkB inh,KKLEB tox,TWEAK-Fn14 inh,HIF-2a inh conf,HIF-1a cs,others
COc1cc2c(cc1OC)CN(c1ccc([N+](=O)[O-])c(C(F)(F)F)c1)CC2,27,46*,-12,19,-9,74*,-12,36,
O=C(CCNC(=O)N1C[C@H]2C[C@@H](C1)c1cccc(=O)n1C2)Nc1ccc(F)cc1,0,4,0,-12,0,11,x,x,
CCC(C)(O)C(=O)OC1C(=O)OC2CC3C(C)=CC(O)C(O)C3(C)C3C4(O)OCC23C1C(C)C4O (stereo unspecified),95*,46*,35,44,5,92*,45*,102*,
C=C1C(=O)O[C@@H]2C[C@@H](C)[C@@H]3C4OC4C(=O)[C@@]3(C)[C@@H](O)[C@H]12 (stereo partly specified),96*,88*,92*,15,-46,97*,95*,104*,
COc1cc([N+](=O)[O-])c2nc(C)ccc2c1[N+](=O)[O-],7,-10,26,4,-22,25,x,x,
CC(N)C(=O)NC1C2C(=C(O)CC(O)C2O)C(=O)OC1(C)C(Cl)Cl (stereo unspecified),96*,45*,87*,78*,-31,96*,57*,104*,
CC1=NN=C(c2ccc(N)cc2)c2cc3c(cc2C1)OCO3,-2,1,10,11,13,-7,x,x,
CCOC(=O)[C@]12Cc3ccc(C)cc3[C@H]1N(C1CCCCC1)C(=O)c1cc(OC)ccc12,x,95*,x,48,x,101*,99*,106*,
O=C(Nc1ccc(OC(=O)N2CCCCC2)cc1)N1CCOCC1,16,72*,15,85*,7,94*,76*,51*,
O=C(CCCc1ccc(N(CCCl)CCCl)cc1)NCc1ccccc1,6,-1,15,13,2,3,x,x,
Cc1cccc(OP(=O)(NCc2ccccc2)Oc2cccc(C)c2)c1,34,68*,6,16,-10,38,0,80*,
COc1ccc(CC(=O)Nc2ccc(C#N)c(Cl)c2)cc1S(=O)(=O)N1CCOCC1,25,6,-2,-9,-8,-21,x,x,
O=C(Nc1ccc(F)c([N+](=O)[O-])c1)N1C[C@H]2C[C@@H](C1)c1cccc(=O)n1C2,2,11,5,6,-1,2,x,x,
COc1cc2c(cc1/C=C/[N+](=O)[O-])OCO2,110*,71*,26,62*,-3,64*,79*,98*,
COc1ccc([C@@H](O)[C@@H](N)c2ccccc2)cc1,-2,2,-2,-14,-3,10,x,x,
COc1ccc(Oc2cc(NC(=O)c3nn(C)cc3[N+](=O)[O-])cc([N+](=O)[O-])c2)cc1,104*,94*,59*,-9,-42,25,x,x,CF NFkB conf=108*;Mdm2-MdmX confirm=84*
CC1CCC(C(C)C)C(OC(=O)Cn2c(COc3ccccc3)[n+](C)c3ccccc32)C1 (stereo unspecified),95*,-10,74*,44,-72*,47,x,x,Mdm2-MdmX confirm=102*
O=C(c1ccccc1)C(CN1CCCC1)c1ccccc1 (stereo unspecified),105*,89*,68*,11,-50,71*,31,79*,
C#CC1(O)CCC2C3CCC4=C/C(=N/OCC(=O)NCC(=O)NC(C(=O)O)C(C)C)CC[C@]4(C)C3CC[C@@]21C (stereo partly specified),-22,14,22,-3,4,0,x,x,
CC[C@H](C)[C@@H]1NC(=O)CNC(=O)c2csc(n2)[C@H](C(C)(C)O)OC(=O)C(C)(C)[C@H](CCCC(C)(Cl)Cl)OC(=O)c2csc1n2,65*,42*,83*,46,-91*,-25,44*,88*,
Cc1ccc(-n2c(=S)[nH]c3ccc(C)cc3c2=O)cc1,-29,-53,-9,-26,-2,-16,x,x,
Cc1c(CC(=O)N2C[C@H]3C[C@@H](C2)c2cccc(=O)n2C3)c(=O)oc2cc(O)c(Cl)cc12,-3,5,-16,-21,5,-6,x,x,
COC(=O)C1=C(c2cccc(OC)c2OC)C[C@@H]2CC[C@H]1N2C(=O)NC1CCCCC1,-35,-28,-14,-33,19,11,x,x,
C[C@H]1CCC/C=C/C2C[C@H](O)CC2[C@H](O)/C=C/C(=O)O1 (stereo partly specified),55*,68*,81*,-63,-7,57*,x,x,Mdm2-MdmX confirm=103*
Cn1cccc1/C=C1\C(=O)NC(=O)N(Cc2ccco2)C1=O,22,14,19,2,-10,23,x,x,
CNc1ccc2oc(C[C@H]3O[C@@]4(CC[C@H]3C)O[C@H]([C@H](C)C(=O)c3ccc[nH]3)[C@H](C)C[C@H]4C)nc2c1C(=O)O,91*,87*,36,53*,-55*,104*,x,x,Mdm2-MdmX confirm=102*
C=CC(=O)OCCO,2,10,30,-18,-6,21,x,x,
O=C(CCc1nnc2ccc(NCc3ccccc3Cl)nn12)N1CCC2(CC1)OCCO2,-2,8,0,-2,-3,-26,x,x,
COc1cc(/C=C/[N+](=O)[O-])ccc1OC(=O)c1cccnc1,88*,42*,34,66*,1,47,54*,45,
C=C1C(=O)O[C@H]2C[C@@H](C)[C@@H]3C=CC(=O)[C@@]3(C)C[C@H]12,x,x,x,x,x,x,x,x,Mdm2-MdmX confirm=103*

# Screens (PubChem)
